The values that follow come from PubChem BioAssay.

Experiment [1] can be described thus: viability loss in pontine glioma line – cell-based, SU-DIPG-XXV, MIPE5.0, CellTiter-Glo, qHTS, dose response (AID 1347065; cut-off not given, nearly all actives have AC50 up to about 26 µM;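 note: cells exposed to compound for 48 hours before ATP readout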). The note with it: CellTiter-Glo ATP luminescence.
Experiment [2] in a line: SU-DIPG-VI glioma cell viability, MIPE4.0 library, CellTiter-Glo luminescence, qHTS (AID 1347066; cut-off not given, nearly all actives have AC50 up to about 30 µM;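 note: cells exposed to compound for 48 hours before readout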). The note with it: CellTiter-Glo ATP luminescence.
Experiment [3] in a line: JHH-DIPG-1 glioma cell viability, MIPE5.0 library, CellTiter-Glo luminescence, qHTS (AID 1347067; cut-off not given, nearly all actives have AC50 up to about 26 µM;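 note: cells exposed to compound for 48 hours before readout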). The settings on record: JHH-DIPG-1 glioma viability, CellTiter-Glo ATP luminescence.
Experiment [4] is described as follows: SU-DIPG-XXV glioma cell viability, MIPE5.0 library, qHTS (AID 1347068; cut-off not given, nearly all actives have IC50 up to about 30 µM).
The nature of experiment [5]: sensitizers of A549 cells to miR-34 induction, primary screen, imaging, A549 dox-inducible miR-34, nuclei and caspase counts (AID 1347080;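 active = compounds whose cell count with miR-34 switched on is under 0.7 times the count with it off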). The settings on record: A549 miR-34 inducible, Hoechst nuclei count, 48 h.
Experiment [6] deals with NAD(+) hydrolase SARM1 (Homo sapiens) (UniProt Q6SZW1). The experiment can be described thus: SARM1 TIR NADase inhibitors, cell lysate, NAD-Glo luminescence (AID 1508614;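 active = compound whose remaining NAD level is above about 45 nM, limit read from the data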;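 note: higher remaining NAD means stronger inhibition of SARM1 NADase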). The note with it: SAM-TIR HEK293T lysate NADase, at 1 µM, stronger effect = higher value.
Chain of NAD(+) hydrolase SARM1 (Homo sapiens) (Q6SZW1 whole entry, looked up, the tested form may be a part): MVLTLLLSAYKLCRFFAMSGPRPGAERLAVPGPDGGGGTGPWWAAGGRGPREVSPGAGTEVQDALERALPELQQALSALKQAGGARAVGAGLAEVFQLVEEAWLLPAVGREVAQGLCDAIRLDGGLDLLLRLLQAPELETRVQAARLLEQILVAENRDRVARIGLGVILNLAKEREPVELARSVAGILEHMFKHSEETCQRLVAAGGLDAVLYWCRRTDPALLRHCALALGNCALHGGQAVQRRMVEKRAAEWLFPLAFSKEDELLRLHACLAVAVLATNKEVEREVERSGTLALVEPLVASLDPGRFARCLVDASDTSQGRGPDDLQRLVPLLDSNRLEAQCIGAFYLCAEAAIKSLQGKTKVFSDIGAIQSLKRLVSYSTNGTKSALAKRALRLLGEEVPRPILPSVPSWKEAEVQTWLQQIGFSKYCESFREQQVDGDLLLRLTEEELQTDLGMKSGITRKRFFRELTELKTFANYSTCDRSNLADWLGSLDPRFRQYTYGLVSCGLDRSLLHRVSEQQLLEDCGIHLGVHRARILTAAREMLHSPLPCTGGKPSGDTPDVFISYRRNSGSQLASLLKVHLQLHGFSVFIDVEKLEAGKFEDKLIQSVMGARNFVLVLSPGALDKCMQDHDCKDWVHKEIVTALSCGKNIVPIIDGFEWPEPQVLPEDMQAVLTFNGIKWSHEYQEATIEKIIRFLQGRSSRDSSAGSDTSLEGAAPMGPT
The target in experiment [7] is Mitogen-activated protein kinase 7 (Homo sapiens) (UniProt Q13164). As to the kind of experiment: ERK5 transactivation activators in reporter cells, primary screen, cell-based, HTS (AID 1508626;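 active = luciferase signal above three times the same-plate solvent-only control wells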;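 note: luciferase driven by Gal4-ERK5 fusion binding five Gal4 sites before minimal TATA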). The note with it: HeLa Gal4-ERK5 transactivation, 18 h, at 5 µM, stronger effect = higher value.
Chain of Mitogen-activated protein kinase 7 (Homo sapiens) (Q13164 whole entry, looked up, the tested form may be a part): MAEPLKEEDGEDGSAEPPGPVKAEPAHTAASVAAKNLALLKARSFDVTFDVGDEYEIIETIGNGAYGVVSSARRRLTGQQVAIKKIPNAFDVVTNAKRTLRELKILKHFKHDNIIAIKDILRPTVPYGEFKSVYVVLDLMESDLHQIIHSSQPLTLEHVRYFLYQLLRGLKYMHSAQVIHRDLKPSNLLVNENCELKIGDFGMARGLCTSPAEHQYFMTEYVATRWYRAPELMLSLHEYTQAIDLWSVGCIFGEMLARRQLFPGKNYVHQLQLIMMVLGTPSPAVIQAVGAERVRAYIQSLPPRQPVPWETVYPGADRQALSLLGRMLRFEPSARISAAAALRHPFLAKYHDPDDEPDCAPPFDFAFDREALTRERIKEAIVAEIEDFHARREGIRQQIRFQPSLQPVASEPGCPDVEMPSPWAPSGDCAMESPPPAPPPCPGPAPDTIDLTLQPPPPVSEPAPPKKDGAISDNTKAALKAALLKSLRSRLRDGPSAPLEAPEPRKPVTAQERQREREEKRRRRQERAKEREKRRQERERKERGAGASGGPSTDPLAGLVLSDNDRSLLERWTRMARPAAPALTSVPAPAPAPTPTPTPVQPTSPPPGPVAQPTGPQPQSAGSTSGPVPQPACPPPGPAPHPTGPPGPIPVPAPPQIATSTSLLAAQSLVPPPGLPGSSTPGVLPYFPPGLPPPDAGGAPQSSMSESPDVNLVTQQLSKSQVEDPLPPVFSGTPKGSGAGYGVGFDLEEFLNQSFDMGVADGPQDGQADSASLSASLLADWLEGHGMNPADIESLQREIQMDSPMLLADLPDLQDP
Experiment [8] can be described thus: LFS_MB_P medulloblastoma growth inhibition, cell-based, chromothripsis tumors, cisplatin or BGB combos (AID 1671449; in the data active = inhibition above about 80%;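 note: cells exposed for 96 hours; 0% = vehicle DMSO and 100% = killing by high DMSO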). The note with it: LFS_MB_P medulloblastoma cells.
The nature of experiment [9]: HDN33 neuroblastoma growth inhibition, cell-based, chromothripsis tumors, cisplatin or BGB combos (AID 1671450; in the data active = inhibition above about 80%;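 note: cells exposed to compound for four days; 0% = vehicle DMSO and 100% = cell killing by high DMSO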). The settings on record: HDN33 neuroblastoma cells, stronger effect = higher value.
Experiment [10] is described as follows: ICB984 medulloblastoma cell growth inhibition, synergistic combos for chromothripsis tumors, cisplatin or BGB combos (AID 1671451; call rule not given here;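 note: cells exposed for 96 hours before readout; 0% = vehicle DMSO and 100% = killing by high DMSO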). The note with it: ICB984 medulloblastoma cells, drug combinations, stronger effect = higher value.
A short description of experiment [11]: LFS_MB_1R medulloblastoma cell growth inhibition, synergistic combos for chromothripsis tumors, cisplatin or BGB combos (AID 1671452; in the data active = inhibition above about 80%;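 note: cells exposed for 96 hours before readout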). The note with it: LFS_MB_1R medulloblastoma cells, stronger effect = higher value.
Experiment [12] is described as follows: HTB85 osteosarcoma cell growth inhibition, synergistic combos for chromothripsis tumors, BGB or cisplatin IC20 combos (AID 1671453; in the data active = inhibition above about 80%;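 note: cells exposed for 96 hours before readout; 0% = vehicle DMSO and 100% = high DMSO killing control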). The note with it: HTB85 osteosarcoma cells, drug combinations, stronger effect = higher value.
The nature of experiment [13]: CRL2098 osteosarcoma cell growth inhibition, synergistic combos for chromothripsis tumors, BGB or cisplatin IC20 combos (AID 1671454; in the data active = inhibition above about 80%;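 note: cells exposed for 96 h before readout; 0% = vehicle DMSO and 100% = killing by high DMSO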). The note with it: CRL2098 osteosarcoma cells, drug combinations, stronger effect = higher value.
Experiment [14] in a line: HD-MB03 medulloblastoma cell growth inhibition, synergistic combos for chromothripsis tumors, BGB or cisplatin IC20 combos (AID 1671455; in the data active = inhibition above about 83%;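 note: 0% = vehicle DMSO and 100% = high DMSO as cytotoxic control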). The settings on record: HD-MB03 medulloblastoma cells, stronger effect = higher value.
Experiment [15] can be described thus: survival rescue of mitochondrial mutant cells in low glucose, primary screen, MELAS cybrids, Rieske KO mouse fibroblasts, CellTiter-Glo (AID 1508586;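 active = mean z-score across replicates of 1.96 or higher in either the MELAS or the Rieske mutant cell line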;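 note: z relative to plate mean and SD of compound and empty wells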).
Experiment [16] can be described thus: viability rescue of complex I mutant cybrids, primary screen, cell-based, galactose medium, ATP luminescence (AID 1645843;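 active = z-score of at least 1.8 in each of two replicates, scored against plate mean and spread of sample wells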;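 note: positive z means more ATP and so rescue of galactose-driven cybrid death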). The note with it: complex I mutant cybrid cells, 72 h, stronger effect = higher value.
Experiment [17] in a line: phospholipid biosynthesis inhibitors in animal cells, primary screen, cell-based, LOPAC library, screen 4 (AID 1347384; call rule not given here). The note with it: phospholipid biosynthesis inhibition screen, at 10 µM.
A short description of experiment [18]: modifiers of HSF1 nuclear foci, imaging, Selleck Cancer Library (AID 1347162; in the data active = plate-normalised HSF1 focus index below about 0.46). The note with it: human cells, at 10 µM; SSMD: measured here: HSF1 foci SSMD mean; cell count: measured here: cell number; plate-normalised HSF1 focus index: stronger effect = lower value.
Experiment [19] is described as follows: ovarian cancer cell viability with rucaparib, profiling panel, oncology-focused library, rucaparib conditional (AID 1508598). The note with it: patient-derived ovarian cancer cells, CellTiter-Glo viability, 144 h, stronger effect = lower value.
[20] abbreviates: measured here: combination with BGB IC40, at 0.05 µM.
Where [21] appears, read: MELAS cybrid survival, CellTiter-Glo 48 h, stronger effect = higher value.
[22] abbreviates: Rieske KO mouse fibroblast survival, CellTiter-Glo 72 h.

Values joined by “and” are separate entries in the source; they are usually repeats but may differ in a detail not shown here. Identical values can stand only once. Results filed as inconclusive are left out. Active and inactive are the calls of the source.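 Rule for the calls, unless noted: active = normalized viability below 100% at a tested concentration; inactive = the rest.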

Turning to `S=P(N1CC1)(N1CC1)N1CC1`, the compound was called inactive in [1], in [2], in [3] and in experiment [4]. Besides, the fold change is 0.906 (inactive) in experiment [5] (stronger effect = lower value, cell number ratio, induced over uninduced) and 2.37 in [5] (measured here: relative caspase fold change +Dox/-Dox). Further, the cell count in experiment [5] (measured here: total cells with miR-34 induction, stronger effect = lower value) was 2790; in experiment [5] (measured here: total cells without miR-34 induction) it was 3080. Also, the remaining NAD in [6] is 10 nM (inactive). The luciferase signal in [7] is 40 AU (inactive). Also, the inhibition was -23.2% (inactive) and -26.3% (inactive) in experiment [8] (at 0.5 µM, stronger effect = higher value); 4.28% and -9.96% in experiment [8] (measured here: combination with BGB IC20, at 0.005 µM); -18.6% and -23.3% in [8] (measured here: combination with BGB IC40, at 0.005 µM); -9.26% and -20.5% in experiment [8] (setting [20]); -29.9% and -42.7% in [8] (measured here: combination with cisplatin, at 0.5 µM, stronger effect = higher value); -29% and -10.5% in experiment [8] (measured here: combination with cisplatin, at 5 µM, stronger effect = higher value). Further, the inhibition in [9] (BGB combo, at 5 µM) is 10.9% and 17%; in experiment [9] (at 0.5 µM) it was -22.8% (inactive) and -4.61% (inactive); in experiment [9] (cisplatin combo, at 5 µM), -33.8% and -6.48%; in [9] (measured here: with BGB IC20 combination, at 0.5 µM) it was -8.9% and -5.09%; in [9] (measured here: with cisplatin IC20 combination, at 0.5 µM), -36% and 8.65%; in experiment [9] (single agent, at 5 µM), -17.8% and -15.5%. For the same compound, the inhibition was -28.8% and -30.2% in experiment [10] (BGB IC20 combo, at 0.005 µM); -42.6% and -1.02% in [10] (BGB IC40 combo, at 0.005 µM); -71.3% and -1.28% in [10] (BGB IC40 combo, at 0.05 µM); -28.5% (inactive) and -18.4% (inactive) in experiment [10] (at 0.5 µM); -78.1% and -1.28% in experiment [10] (cisplatin combo, at 0.05 µM); -36.2% and -27% in experiment [10] (cisplatin combo, at 0.5 µM). Also, the inhibition in experiment [10] (cisplatin combo, at 5 µM) was -39.5% and -6.98%; in experiment [10] (measured here: 5 uM single agent, at 5 µM), -8.68% and -10.4%; in [11] (at 0.5 µM) it was -9.66% (inactive) and -3.23% (inactive); in experiment [11] (setting [20]), -28.2% and 8.25%; in [11] (measured here: combination with cisplatin, at 0.5 µM), -26.8% and 11.1%; in experiment [11] (measured here: combination with cisplatin, at 5 µM), -75% and -8.13%. Besides, the inhibition in experiment [12] (at 0.5 µM) was -27.7% (inactive) and -19.6% (inactive); in experiment [12] (measured here: with BGB IC20, at 0.5 µM), -28% and -46.5%; in experiment [12] (measured here: with BGB IC20, at 5 µM) it was 12.6% and 4.5%; in experiment [12] (measured here: with cisplatin IC20, at 0.5 µM), -41.1% and -12.7%; in experiment [12] (measured here: with cisplatin IC20, at 5 µM), -24.2% and -0.841%; in experiment [12] (single agent, at 5 µM) it was -13.2% and -18.3%. Besides, the inhibition is -50.3% (inactive) and -34.6% (inactive) in experiment [13] (at 0.5 µM); -22.9% and -20.1% in experiment [13] (measured here: combination with BGB at IC20, at 0.5 µM); -36.2% and -49.4% in experiment [13] (measured here: combination with cisplatin at IC20, at 0.5 µM); -12.6% (inactive) and -4.94% (inactive) in [14] (at 0.5 µM); -12.8% and -2.1% in experiment [14] (measured here: combo with BGB at IC20, at 0.5 µM); -11.1% and -9.72% in experiment [14] (measured here: combo with cisplatin at IC20, at 0.5 µM).
For the compound `NS(=O)(=O)c1cc2c(cc1Cl)NC(C(Cl)Cl)NS2(=O)=O` (centres undefined), the result in [1], in [2], in experiment [3] and in [4] was inactive. The z-score in [15] (setting [21]) was -0.307 (inactive) and 0.588 (inactive) and 0.372 (inactive); in experiment [15] (setting [22]), 0.662 and 0.211 and -0.506; in experiment [16] it was -0.19 (inactive). For the same compound, the remaining NAD in experiment [6] is 10 nM (inactive). Also, the luciferase signal in experiment [7] was 48 AU (inactive).
For `NC(=O)OCC(COC(N)=O)c1ccccc1`, the outcome in [1], in experiment [2], in experiment [3], in experiment [4] and in experiment [17] was inactive. Moreover, the z-score in [15] (setting [21]) was 0.426 (inactive) and -0.303 (inactive); in experiment [15] (setting [22]), 0.386 and -0.256; in experiment [16], 0.13 (inactive) and 0.59 (inactive) and 0.445 (inactive). Moreover, the luciferase signal in [7] is 112 AU (inactive).
For `N#Cc1ccc(C(c2ccc(C#N)cc2)n2cncn2)cc1`, the result in experiment [1], in [2], in experiment [3] and in experiment [4] was inactive. For the same compound, the SSMD in experiment [18] came out at 2. Besides, the cell count in experiment [18] stood at 6610. In addition, in experiment [18], the plate-normalised HSF1 focus index was 1.1 (inactive). Further, the z-score in experiment [15] (setting [21]) was -0.0811 (inactive) and 0.894 (inactive) and -0.0703 (inactive); in experiment [15] (setting [22]), -0.000166 and 0.656 and -0.338. The viability in [19] (at 0.000305 µM, OCI-C5x cells, with rucaparib 10 µM, 100% = cells with rucaparib alone) was 117% (inactive); in [19] (at 0.000305 µM, OCI-C5x cells, without rucaparib) it was 101% (inactive); in experiment [19] (at 0.000305 µM, OCI-P5x cells, with rucaparib 20 µM, 100% = cells with rucaparib alone), 94% (active); in experiment [19] (at 0.000305 µM, OCI-P5x cells, without rucaparib) it was 91% (active); in experiment [19] (at 0.00122 µM, OCI-C5x cells, with rucaparib 10 µM, 100% = cells with rucaparib alone), 116% (inactive); in experiment [19] (at 0.00122 µM, OCI-C5x cells, without rucaparib) it was 113% (inactive). Also, the viability in [19] (at 0.00122 µM, OCI-P5x cells, with rucaparib 20 µM, 100% = cells with rucaparib alone) is 104% (inactive); in experiment [19] (at 0.00122 µM, OCI-P5x cells, without rucaparib), 94.3% (active); in [19] (at 0.00488 µM, OCI-C5x cells, with rucaparib 10 µM, 100% = cells with rucaparib alone), 114% (inactive); in [19] (at 0.00488 µM, OCI-C5x cells, without rucaparib) it was 107% (inactive); in [19] (at 0.00488 µM, OCI-P5x cells, with rucaparib 20 µM, 100% = cells with rucaparib alone), 104% (inactive); in [19] (at 0.00488 µM, OCI-P5x cells, without rucaparib), 97.8% (active). Besides, the viability was 117% (inactive) in experiment [19] (at 0.0195 µM, OCI-C5x cells, with rucaparib 10 µM, 100% = cells with rucaparib alone); 112% (inactive) in [19] (at 0.0195 µM, OCI-C5x cells, without rucaparib); 109% (inactive) in experiment [19] (at 0.0195 µM, OCI-P5x cells, with rucaparib 20 µM, 100% = cells with rucaparib alone); 106% (inactive) in [19] (at 0.0195 µM, OCI-P5x cells, without rucaparib); 123% (inactive) in experiment [19] (at 0.0781 µM, OCI-C5x cells, with rucaparib 10 µM, 100% = cells with rucaparib alone); 102% (inactive) in experiment [19] (at 0.0781 µM, OCI-C5x cells, without rucaparib). The viability is 106% (inactive) in [19] (at 0.0781 µM, OCI-P5x cells, with rucaparib 20 µM, 100% = cells with rucaparib alone); 105% (inactive) in experiment [19] (at 0.0781 µM, OCI-P5x cells, without rucaparib); 117% (inactive) in [19] (at 0.313 µM, OCI-C5x cells, with rucaparib 10 µM, 100% = cells with rucaparib alone).
